# According to PubChem BioAssay (Tox21):
# Values joined by “and” are separate entries in the source; they are usually repeats but may differ in a detail not shown here. Identical values can stand only once. Inconclusive results are not listed. Active and inactive are the calls of the source. Calls follow the shape of the dose curve; as a rule, active = well fitted cell-killing curve with a large enough effect in the repeat runs; inconclusive = weak or mixed curves, or effect the other way; inactive = no such curve, though single readings can be large or run the other way.
# Test: qHTS assay for identifying genotoxic compounds that show differential cytotoxicity against isogenic chicken DT40 cell lines with known DNA damage response pathways - wild type cell line (AID 743012); also: nearly all actives have a fitted effect of over 60% in size
# Details: DT40 wild type chicken cells viability, CellTiter-Glo, 40 h; series mostly up to 68.4 µM
# From the text: U.S. Tox21 Program National Center for Advancing Translational Sciences [NCATS] NIH Chemical Genomics Center [NCGC] U.S. Environmental Protection Agency [EPA] National Institutes of Environmental Health Sciences [NIEHS] National Toxicology Program [NTP] U.S. Food and Drug Administration [FDA] Tox21 Assay Overview: DNA repair pathways play a critical role in cellular homeostasis by repairing DNA damage induced by endogenous processes and xenobiotics. Isogenic chicken DT40 cell lines deficient in different DNA repair pathways can be used to identify genotoxic compounds and aid in characterizing the nature of the DNA damage induced. Two DNA repair-deficient cell lines with disrupted genes, Rad54/Ku70 or Rev3, were used to screen the Tox21 10K compound library. Possible genotoxicity was based on the presence of a significant increase in cytotoxicity in one or more of the DNA repair-deficient cell lines compared to that observed in the parental DNA repair-proficient cell line. CellTiter Glo viability assay (Promega, Madison, WI) was used to measure cell viability in these cells after compound treatment. This assay includes the data from the wild type cell line.
# Tox21 Assay Protocol Summary: 300 DT40 wild type cells in 5 uL/well were dispensed into white, solid-bottom 1536-well plates using a Multidrop Combi (ThermoFisher Scientific, Waltham, MA) dispenser. After the assay plates were incubated at 37 C/5% CO2 for approximately 0.5 hour, 23 nL of compounds dissolved in DMSO, positive controls or DMSO only was transferred into the assay plate by a pintool work station (Kalypsys, San Diego, CA). The assay plates were incubated at 37 C/5% CO2 for 40 hours. After 5 uL per well of CellTiter-Glo reagent was added into each well of the assay plates, the plates were incubated for 30 min at room temperature and the luminescence intensity of the plates was measured using a ViewLux (PerkinElmer, Shelton, CT) plate reader.
# % is scaled to controls: 0 for no effect and ±100 for the full control effect; potency is read from the fitted curve at half-maximal effect.
row,Structure (SMILES),Potency
1,O=[N+]([O-])O.O=[N+]([O-])O.[Cd],43.3 µM (active)
2,CCC[CH2][Sn]([CH2]CCC)([CH2]CCC)[O]C(=O)c1ccccc1,0.243 µM (active)
3,CN(C)C(=S)[S-].CN(C)C(=S)[S-].[Cu+2],14.9 µM (active)
4,CCN(CC)c1c([N+](=O)[O-])cc(C(F)(F)F)c(N)c1[N+](=O)[O-],19.3 µM (active)
5,S=C(SSC(=S)N1CCCCC1)N1CCCCC1,0.531 µM (active)
6,Clc1ccc(C(c2ccc(Cl)cc2)C(Cl)(Cl)Cl)cc1,18.8 µM (active) and 24.3 µM (active)
7,CCCN(CC)CC1COC2(CCC(C(C)(C)C)CC2)O1 (stereo not given),5.45 µM (active)
8,Clc1ccc(-c2ccc(Cl)c(Cl)c2Cl)c(Cl)c1Cl,inactive
9,C[C@]12CC[C@@H]3c4ccc(OC(=O)N(CCCl)CCCl)cc4CC[C@H]3[C@@H]1CC[C@@H]2O,inactive
10,[Hg+2].[I-].[I-],1.37 µM (active)
11,C[C@]12CC[C@H]3[C@@H](CCC4=CC(=O)CC[C@@]43C)[C@@H]1CC[C@@H]2O,54.1 µM (active)
12,CC(=O)O[C@H]1CC[C@@]2(C)C(=CC[C@@H]3[C@@H]2CC[C@]2(C)C(=O)CC[C@@H]32)C1,inactive
13,Cc1cc(N=Nc2ccccc2C)ccc1N,27.3 µM (active)
14,CC(=O)[O-].[Tl+],2.75 µM (active)
15,c1ccc2c(c1)OCC(C1=NCCN1)O2 (stereo not given),5.31 µM (active)
16,Cc1cc(C(C)(C)c2cc(C)c(O)c(C)c2)cc(C)c1O,52.7 µM (active)
17,CC(C)(C)c1ccc(CSc2cnn(C(C)(C)C)c(=O)c2Cl)cc1,0.0097 µM (active)
18,CC(C)(C)OO,inactive
19,COc1ccc(N)cc1N,11.7 µM (active)
20,CN(C)CCc1c[nH]c2cccc(O)c12,30.3 µM (active)

row,Structure (SMILES),Potency
1,Cc1cc(C)cc(OP(=O)(Oc2cc(C)cc(C)c2)Oc2cc(C)cc(C)c2)c1,inactive
2,O=[N+]([O-])c1ccc2ccc3cccc4ccc1c2c34,inactive
3,CCN(CC)C(=S)[S-].CCN(CC)C(=S)[S-].[Zn+2],1.21 µM (active)
4,CCCCCCCCCCCCCCCC[n+]1ccccc1,427 nM (active) [middle of 4 runs]
5,C[C@]12Cc3nonc3C[C@@H]1CC[C@@H]1[C@@H]2CC[C@@]2(C)[C@H]1CC[C@]2(C)O,11.9 µM (active)
6,CC(C)(C)C(O)/C(=C\c1ccc(Cl)cc1Cl)n1cncn1 (stereo not given),18.6 µM (active)
7,COc1ccc(/C(=C/C(=O)N2CCOCC2)c2ccc(Cl)cc2)cc1OC,24.3 µM (active)
8,CC(C)(C)c1cc([N+](=O)[O-])cc(C(C)(C)C)c1O,6.86 µM (active)
9,CCOC(=O)CC(=O)CCl,61.1 µM (active)
10,CCOP(=S)(OCC)OC(Cl)C(Cl)(Cl)Cl (stereo not given),inactive
11,O=c1oc2ccccc2c(O)c1Cc1c(O)c2ccccc2oc1=O,inactive
12,O=c1[nH]c2ccccc2n1C1CCN(CCCC(c2ccc(F)cc2)c2ccc(F)cc2)CC1,5.31 µM (active) and 6.11 µM (active)
13,Oc1ccc(C(=C(Cl)Cl)c2ccc(O)cc2)cc1,inactive
14,CC(=O)[O-].CC(=O)[O-].O.O.[Cd+2],67.6 µM (active)
15,Clc1ccc(COC(Cn2ccnc2)c2ccc(Cl)cc2Cl)cc1 (stereo not given),7.5 µM (active) and 20.2 µM (active) and 15.3 µM (active)
16,ClC(Cl)=C(Cl)Cl,inactive
17,Clc1ccc(C(c2ccccc2Cl)C(Cl)(Cl)Cl)cc1 (stereo not given),45.1 µM (active)
18,O=C(CCCN1CCC2(CC1)C(=O)NCN2c1ccccc1)c1ccc(F)cc1,29.8 µM (active)
19,O=C(CCl)C(Cl)Cl,5.5 µM (active)
20,COC(=O)N(C(=O)N1CO[C@@]2(C(=O)OC)Cc3cc(Cl)ccc3C2=N1)c1ccc(OC(F)(F)F)cc1,6.63 µM (active)
